Only some compounds are listed: those with a hit (about 2.9% of all), similar ones and a draw of the others.
Wnt bcat act – Wnt/beta-catenin pathway activators, primary screen, cell-based, plate reader, single point. activation, % at 9.35 µM. Wnt/beta-catenin reporter cell assay, activator. hit rate 1.2% among 300,000; in the data active = activation above about 30%, passing the limit was not always enough; inconclusive = no clear call, values can overlap the other calls
esBAF inh – Bmi1 luciferase reporter increase in mESCs, primary screen, esBAF inhibitor project, mouse ES cells, Bmi1 luciferase knock-in, single point. AID 602393, 2012. reporter increase, % at 12.5 µM. hit rate 2% among 350,000. 24 h; 100% = twice the neutral-well signal; in the data active = activation above about 40%; inconclusive = no clear call, values can overlap the other calls;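 note: a rise in the Bmi1 reporter signal indicates esBAF inhibition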
PvdQ acylase – P. aeruginosa PvdQ acylase inhibitors, primary screen, biochemical, fluorescence, plate reader and imaging, single point. PvdQ acylase [Pseudomonas aeruginosa LESB58]. purified PvdQ acylase. inhibition, % at 10 µM. hit rate 0.063% among 340,000; in the data active = inhibition above about 30%, passing the limit was not always enough; inconclusive = no clear call, values can overlap the other calls
Glyco luc inh – increase of ERlucT glycosylation luciferase signal, primary screen, N-linked glycosylation inhibitor project, D54 ERlucT cells, luminescence, set 2; reporter increase, % at 12.5 µM; AID 588692, 2011; D54 ERlucT glycosylation luciferase reporter, 24 h; percent of 100 nM tunicamycin response; hit rate 0.23% among 360,000;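 active = mean luciferase reporter signal, scaled so untreated is 0 and the glycosylation-blocking control 100, at or above a set limit in every replicate; inconclusive = mean reaches the limit but not every replicate does; inactive = mean below the limit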;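 note: luciferase carries N-glycosylation sites so blocking glycosylation raises the light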
MITF act – activators of MITF-driven TRPM1 promoter reporter, primary screen, cell-based, SK-MEL-5, luciferase, single point; SK-MEL-5 TRPM1-promoter luciferase, 24 h; % of positive control, neutral wells = 0; activation, % at 12.5 µM; hit rate 0.75% among 300,000;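 active = mean activation of at least 80% with every replicate also reaching 80%; inconclusive = mean reaches 80% but some replicate falls short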
Vif imaging – HIV Vif self-association inhibitors, primary screen, imaging, HEK293T, single point | inhibition, % at 7.49 µM | HEK293T cells, Vif self-association by quenched fluorescence, 24 h | hit rate 0.35% among 340,000 | AID 602346, 2012; in the data active = inhibition above about 50%, passing the limit was not always enough; inconclusive = no clear call, values can overlap the other calls; inactive = below about 31%
Numbers stand for hits; n = inactive; u = inconclusive; x = no result given.

SMILES | Wnt bcat act | esBAF inh | PvdQ acylase | Glyco luc inh | MITF act | Vif imaging
CC(C)c1ccc(Nc2nnc(SCC(=O)NCC3CCCO3)s2)cc1 (stereo not given) | 46.6 | n | n | n | n | n
N/C(Cc1cccs1)=N\OC(=O)COc1ccccc1 | n | n | n | n | n | n
Cc1ccc(-c2cc(-c3cccc(F)c3)n[nH]2)c(O)c1 | x | 56 | n | n | n | x
CCCNC(=O)c1ccc(SCC(=O)N(CC)CC)c([N+](=O)[O-])c1 | n | n | n | n | n | 65
CC1(C)Cc2c(sc(NC(=O)C(=O)N3CCCC3)c2C(N)=O)CO1 | n | x | n | n | n | n
CCCNC(=O)C[C@H]1CC[C@@H]2[C@H](COc3ccc(NC(=O)Nc4ccccc4)cc3C(=O)N2C)O1 | x | n | x | x | x | x
COc1cccc(NC(=O)N2C[C@H](O)COC[C@@H]3O[C@@H](CC(=O)NCCCN4CCOCC4)CC[C@H]32)c1 | x | n | x | x | x | x
S=C(Nc1ccccc1)c1nc2ccccc2s1 | 56 | x | n | n | n | n
CC1CC1C(=O)Nc1nc2ccc(Cl)cc2s1 (stereo not given) | 54 | x | n | n | n | n
Cc1nn(C(=O)c2cc3sccc3[nH]2)c(C)c1C | n | 84 | n | n | n | n
CCc1ccc(O)c(-c2cc(C(=O)Nc3cccnc3)[nH]n2)c1 | u | 56 | n | n | 109 | n
C[C@H](CO)N1C[C@H](C)[C@H](CN(C)C(=O)Nc2ccc(F)cc2)Oc2ncc(-c3ccc(C#N)cc3)cc2C1=O | x | n | x | x | x | x
C[C@H](CO)N1C[C@H](C)[C@@H](CN(C)C(=O)Cc2ccccc2)Oc2ncc(-c3ccc(F)cc3)cc2C1=O | x | n | x | x | x | x
c1ccc2c(Nc3nnc(-c4ccncc4)s3)cccc2c1 | x | 55 | n | n | u | n
C[C@@H]1CN([C@H](C)CO)C(=O)c2cccc(NS(=O)(=O)c3ccc(Cl)cc3)c2O[C@H]1CN(C)Cc1ccncc1 | x | n | x | x | x | x
CC(C)NC(=O)Nc1ccc2c(c1)C(=O)N([C@@H](C)CO)C[C@H](C)[C@@H](CN(C)S(=O)(=O)c1cn(C)cn1)OCCCC[C@H](C)O2 | x | n | x | x | x | x
Cc1cc(=O)oc2cc(NS(=O)(=O)c3ccccc3)ccc12 | 52 | x | n | n | x | n
CCOC(=O)c1c(C)[nH]c(C(=O)COC(=O)C2CC2)c1C | n | u | n | n | 86 | n
COCCNC(=O)C[C@H]1C[C@H]2c3cc(NC(=O)C4CCC4)ccc3O[C@H]2[C@H](CO)O1 | x | n | x | x | x | x
Cc1nnc2ccc(-c3ccc(NS(=O)(=O)c4ccccc4[N+](=O)[O-])cc3)nn12 | n | n | n | n | n | 76
C[C@H](CO)N1C[C@H](C)[C@H](CN(C)C(=O)Nc2ccc(C(F)(F)F)cc2)Oc2ccc(NC(=O)Nc3ccc(C(F)(F)F)cc3)cc2CC1=O | x | n | x | x | x | x
C/C(=C\c1ccccc1)C(=O)NCCc1ccccc1 | 61 | x | n | n | n | n
c1ccc(NC2=Nc3cccc4cccc2c34)cc1 | n | n | n | n | n | n
CCc1ccccc1NC(=O)c1cnc2scc(C)n2c1=O | n | 55.9 | n | n | x | x
NC(=O)c1ccccc1NC(=O)/C=C/c1ccccc1 | 74 | x | n | n | n | n
SMILES | Wnt bcat act | esBAF inh | PvdQ acylase | Glyco luc inh | MITF act | Vif imaging
C/C(=N\NC(=O)c1ccc(Cl)cc1)c1ccccn1 | n | n | n | n | x | n
O=C(C[C@H]1CC[C@@H]2[C@H](COC[C@H](O)CN2Cc2ccc(Cl)cc2)O1)Nc1nccs1 | x | n | x | x | x | x
Cc1ccsc1C(=O)NCCc1nnc2ccccn12 | n | 56 | n | n | n | n
COc1cc(SC)ccc1C(=O)Nc1ccccc1 | 34 | u | n | n | x | n
COC(=O)C[C@@H]1CC[C@H]2[C@H](COc3ccc(NC(=O)NC(C)C)cc3C(=O)N2C)O1 | x | n | x | x | x | x
COc1ccccc1CNC(=O)C[C@H]1C=C[C@H](NC(=O)CN(C)C)[C@H](CO)O1 | x | n | x | x | x | x
O=C(Nc1cccc(Cl)c1)C1=Cc2cc(Cl)ccc2OC1 | x | n | n | n | n | n
O=C(NC(=S)Nc1cccc(NC(=S)NC(=O)c2ccccc2)c1)c1ccccc1 | n | 66.3 | n | n | n | n
CCNC(=O)Nc1ccc2c(c1)C(=O)N(C)[C@@H]1CC[C@H](CC(=O)NCCN3CCCC3)O[C@H]1CO2 | x | n | x | x | x | x
COc1cc(C(F)(F)F)ccc1C(=O)NCCc1ccco1 | n | 60 | n | n | 107 | n
COc1cccc(OCCCOc2ccc([N+](=O)[O-])cc2Cl)c1 | n | n | n | n | n | n
O=C1NC[C@H](c2ccccc2)OC(=O)[C@@H](Cc2ccc(F)cc2)C/C=C\C[C@H]1CC(=O)N(CCO)Cc1ccccc1 | n | 44.5 | n | n | n | n
O=c1[nH]c(=O)n(C2CC(O)C(CO)O2)cc1I (stereo not given) | n | x | n | 81.5 | x | n
COc1ccc(OC)c(Nc2nc(-c3cccs3)cs2)c1 | n | n | n | n | n | n
CN1C(=O)c2cc(NC(=O)Cc3cccs3)ccc2OC[C@@H]2O[C@@H](CC(=O)NCC3CCCCC3)CC[C@H]21 | x | n | x | x | x | x
Cc1cc(C)n2c(Nc3ccc4c(c3)OCCO4)c(C(C)C)nc2n1 | n | x | x | x | x | x
C=CCSc1nn2c(=O)c3ccccc3nc2s1 | 52 | n | n | n | x | n
Cc1cc(NC(=O)c2cccc(F)c2)ncc1NC(=O)c1ccco1 | 36 | n | n | n | n | n
Cc1ccc(-c2nc(NC(=O)CSc3nnnn3-c3ccccc3)ns2)cc1 | n | 84 | n | n | n | n
CCOC(=O)c1cnn(-c2ccc(C)cc2)c1N | 44.5 | 56.1 | n | n | n | n
O=c1[nH]c2cc([N+](=O)[O-])ccc2c2ccccc12 | n | x | n | n | n | n
Cc1ccc(Oc2ccc(/C=N/O)cn2)cc1 | n | 48.0 | n | n | x | n
NC(=O)c1nsc(C(=O)N(Cc2ccco2)C(C(=O)NCc2ccc(F)cc2)c2ccc(O)cc2)c1N (stereo not given) | n | n | n | n | n | n
CNc1cc(-c2cnn(CC(C)C)c2)ncn1 | u | 51 | x | n | x | n
COc1ccc(C(=O)Nc2ccc3c(c2)C(=O)N(C)C[C@@H](OC)[C@@H](C)CN[C@@H](C)CO3)cc1 | x | n | x | x | x | x
COc1ccc(NC(=O)Nc2ccc3c(c2)C(=O)N([C@H](C)CO)C[C@H](C)[C@@H](CN(C)CC2CCCCC2)OCCCC[C@H](C)O3)cc1 | x | n | x | x | x | x
O=C(C[C@H]1CC[C@@H]2[C@H](COC[C@@H](O)CN2C(=O)Nc2ccc(F)cc2)O1)NC1CCC1 | x | n | x | x | x | x
Cc1cccc(-c2nc3cc(NC(=O)C4CCCO4)ccc3o2)c1 (stereo not given) | n | x | n | n | n | n
Cc1ccc(NC(=S)c2ccccc2)cc1 | u | 68 | n | n | 82 | n

Compound activity (PubChem)
